Reference: PubChem BioAssay AID686978 (National Center for Advancing Translational Sciences (NCATS), 2013)
Where “and” joins values, the source holds several entries; their conditions need not be identical. Identical values can stand only once. Among all 420,000 compounds or so, about 64,000 (15%) were called active. Another 27% or so got no clear call; they are omitted. Calls follow the shape of the dose curve; as a rule, active = well fitted inhibition curve with a large enough effect; inconclusive = small, poorly fitted or top-dose-only effect; inactive = flat fitted curve, though single readings scatter. These entries were drawn from the full list. Some structures have more than one record in an assay (separate samples or runs), and their calls can disagree.

experiment: qHTS for Inhibitors of human tyrosyl-DNA phosphodiesterase 1 (TDP1): qHTS in cells in absence of CPT; conditions: DT40 Tdp1-/- hTDP1 cells, no CPT, ATP luminescence, 48 h; activity change, negative = growth inhibition: at 46.2 µM (top of the series); also: nearly all actives have a fitted effect of over 55% in size
Method in brief: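 Stably hTDP1-transfected Tdp1-null chicken DT40 cells were treated with library compounds minus camptothecin and grown for at least 48 hr at 37 °C, after which cellular ATP was quantified by luminescence.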
% is scaled to controls: 0 for no effect and ±100 for the full control effect; potency is read from the fitted curve at half-maximal effect.

| Compound | activity change, negative = growth inhibition | Potency |
| --- | --- | --- |
| CCOC(=O)C1CCCN(C(=O)c2sc3nc(C)nc(N4CCOCC4)c3c2C)C1 (stereo not given) | -8.49% (inactive) |  |
| Cc1ccc(CNC(=O)C2CCCN(S(C)(=O)=O)C2)cc1 (stereo not given) | -9.73% (inactive) |  |
| O=C(c1cccc(Cl)c1)N1CCN(Cc2ccccc2)CC1 |  | inactive |
| COc1ccc(S(=O)(=O)NCCSc2nnnn2-c2ccccc2)cc1 | -4.54% (inactive) |  |
| COc1cc(C(=O)N(Cc2ccc(C(C)C)cc2)C2CCS(=O)(=O)C2)cc(OC)c1OC (stereo not given) | -18.9% (inactive) |  |
| Cc1cc(C)cc(NC(=O)COc2coc(CN3CCN(c4ccccc4)CC3)cc2=O)c1 | -32.4% (inactive) |  |
| Cn1c(SCC(=O)Nc2ccc(N3CCOCC3)cc2)nnc1C(F)(F)F | -0.0099% (inactive) |  |
| Cc1cccc(NC(=O)COC(=O)CCc2ccccc2)c1C | -0.618% (inactive) |  |
| CCOC(=O)N1CCN(C(=O)C2CCN(S(C)(=O)=O)CC2)CC1 | -4.04% (inactive) |  |
| COc1cccc(NC(=O)CN(C)C(=O)c2cc(C3CC3)nn2-c2ccccc2)c1 | -5.3% (inactive) |  |
| C=CCn1c(N)c(S(=O)(=O)c2cccs2)c2nc3ccccc3nc21 | -19.6% (inactive) |  |
| COCCCn1c(CCC(=O)O)ccc1-c1ccc(F)cc1 | -4.41% (inactive) |  |
| Cc1ccc(CNC(=O)CCNC(=O)Cn2ccc3ccccc3c2=O)cc1 | -6.74% (inactive) |  |
| O=C(OCc1cn([C@H]2C[C@H](c3ccccc3)N(C(=O)c3cccs3)C[C@@H]2O)nn1)c1ccccc1 |  | 18.4 µM (active) |
| COc1ccc(N=Nc2c(-c3ccc(OC)cc3)[nH]oc2=O)cc1 | -12.5% (inactive) |  |
| CCOc1ccccc1NS(=O)(=O)c1c[nH]c(C(=O)OC)c1 |  | inactive |
| CC1(C)OC(=O)C(=CNC(CO)C(=O)O)C(=O)O1 (stereo not given) | -11.9% (inactive) |  |
| CC(C)(C)NC(=O)NC(=O)COC(=O)Cc1c(F)cccc1Cl | 0.186% (inactive) |  |
| NS(=O)(=O)c1ccc(CCNC(=S)Nc2ccc(S(N)(=O)=O)cc2)cc1 | 0.29% (inactive) |  |
| CN(Cc1ccc(F)cc1)C(=O)CN1C(=O)c2ccccc2S1(=O)=O | -8.82% (inactive) |  |
| COc1cc(C(=O)N2CCN(C3CCC(C)CC3)CC2)cc(OC)c1OC (stereo not given) | 5.51% (inactive) |  |
| CCOC(=O)c1c(C)oc2ccc(N(C(=O)c3ccncc3)S(=O)(=O)c3ccc(CC)cc3)cc12 |  | 2.91 µM (active) |
| CCN1CCN(CCCCOc2ccccc2F)CC1 | -12.2% (inactive) |  |
| CCCn1nc(NS(=O)(=O)c2ccc(F)cc2)c2cc3ccccc3nc21 | 16.6% (inactive) |  |
| CC1(C(=O)Nc2cccc3cccnc23)CCN1C(=O)CCC1CCCC1 (stereo not given) |  | 16.4 µM (active) |
| COc1ccc(-c2ccc3c(c2)[C@@H]2C[C@H](N(C)S(=O)(=O)c4ccccc4)[C@H]([C@H](C)O)C(=O)N2CC3)cc1 |  | 16.4 µM (active) |
| Cc1ccc(S(=O)(=O)N2CCN(C(=O)c3ccc(-n4cncn4)c([N+](=O)[O-])c3)CC2)cc1 | -29.7% (inactive) |  |

| Compound | activity change, negative = growth inhibition | Potency |
| --- | --- | --- |
| O=C(NCCCN1CCCCC1)C1CCCN(c2ncnc3c2nc2n3CCCCC2)C1 (stereo not given) | 1.26% (inactive) |  |
| COc1ccc(/C=C/c2ccccn2)cc1OC |  | 12.6 µM (active) |
| O=C(CSc1ccc2nnc(-c3ccccc3)n2n1)N1CCCc2ccccc21 | -28% (inactive) |  |
| OCc1n[nH]c(CO)n1 | -11.1% (inactive) |  |
| CCOc1ccc(S(=O)(=O)NCCSc2ccccc2)cc1 | 2.24% (inactive) |  |
| O=C1NC(=O)C(CCc2ccccc2)(c2ccccc2)N1 (stereo not given) | -19.1% (inactive) |  |
| CC1(C)CC(=O)C=C(c2ccccc2CO)C1=O | -8.99% (inactive) |  |
| CC(OC(=O)c1ccc(Cl)cc1O)C(=O)NCCC1=CCCCC1 (stereo not given) | -14% (inactive) |  |
| O=C(CCN1C(=O)c2ccccc2C1=O)NCCN1CCOCC1 | 9.53% (inactive) |  |
| COc1ccccc1/C=C/C(=O)NC(=S)N1CCOCC1 | -12.6% (inactive) |  |
| COc1ccc(/C=C/c2ccnc3ccccc23)cc1OC |  | 12.6 µM (active) |
| CCCc1cc(=O)oc2c(C)c(OCC(=O)NCc3ccccn3)ccc12 | -5.71% (inactive) |  |
| CCCc1cc(=O)[nH]c(SCc2cc(=O)oc3c(C)c(C)ccc23)n1 | -12.2% (inactive) |  |
| CC(=O)Nc1cccc(C(=O)OCC(=O)c2ccc3c(c2)OCO3)c1 | -25.7% (inactive) |  |
| CC(=O)N1CCCc2cc(S(=O)(=O)Nc3ccc(Cl)cc3F)ccc21 |  | 23.1 µM (active) |
| Cc1ccccc1C(OCCN(C)C)C1CCCCC1 (stereo not given) |  | 29.1 µM (active) |
| CC1CCCCN1S(=O)(=O)c1ccc(C(=O)Nc2nnc(-c3cccs3)o2)cc1 (stereo not given) |  | 5.8 µM (active) |
| O=C(NCCN1CCN(Cc2ccccc2)CC1)c1cc2c(=O)[nH]c3ccccc3c2s1 |  | 25.9 µM (active) |
| CCc1nnc(NC(=O)c2ccc(S(=O)(=O)NC3CCCCC3)cc2)s1 | -23.5% (inactive) |  |
| CCn1cc(C(=O)NCC2CCCO2)c(=O)c2cc(S(=O)(=O)N3CCCCC3)ccc21 (stereo not given) | -23% (inactive) |  |
| COCc1c(N)c(C)nc(Cl)c1C#N | 5.15% (inactive) |  |
| CCOc1ccc(-c2ccc(SCC(=O)N3CCOCC3)nn2)cc1 | 2.68% (inactive) |  |
| CN(Cc1ccccc1)C(=O)CCc1ccccc1 | -27.6% (inactive) |  |
| CCC(=O)Nc1cccc(NC(=O)c2cccnc2)c1 | 7.17% (inactive) |  |
| COc1ccc(NC(=O)CC2SC(N3CCCCC3)=NC2=O)cc1OC (stereo not given) | 3.8% (inactive) |  |
| CN(CC(=O)NC1CCCCC1)S(=O)(=O)c1ccc(Br)s1 | -32.5% (inactive) |  |
| COC(=O)c1ccc(Cc2ccccc2)o1 |  | inactive |

| Compound | activity change, negative = growth inhibition | Potency |
| --- | --- | --- |
| Cn1c(=O)c(=O)n(C)c2cc(S(=O)(=O)CCC(=O)N3CCCCC3)ccc21 | -4.15% (inactive) |  |
| O=C(NCCCN1CCOCC1)c1cc2c(s1)CCC2 | -0.232% (inactive) |  |
| CC(O)c1ccc(OCCN(C)c2ccccn2)cc1 (stereo not given) | -6.31% (inactive) |  |
| CCCNC(=O)C1(C)CCCN(Cc2cccc(C(F)(F)F)c2)C1 (stereo not given) |  | 25.9 µM (active) |
| O=C(c1cccnc1)N1CCN(S(=O)(=O)c2cccs2)CC1 | 15.6% (inactive) |  |
| CCN1C(=O)N[C@@H](c2ccccc2)C(C(=O)OC)=C1C | -14.8% (inactive) |  |
| Cc1ccc(S(=O)(=O)N2CCN(C(=O)c3cc(S(=O)(=O)N4CCOCC4)ccc3F)CC2)cc1 | -16.8% (inactive) |  |
| CC(=O)O[C@]1(C(C)=O)CC[C@H]2[C@@H]3C=C(C)C4=CC(=O)CC[C@]4(C)[C@H]3CC[C@@]21C |  | inactive and 23.1 µM (active) |
| O=C(CN1CCCC1)N1CCN(c2ccccc2)CC1 | 4.2% (inactive) |  |
| Nc1nnnn1CC(=O)N/N=C/c1ccc(-c2cccc(Cl)c2)o1 | -20.2% (inactive) |  |
| CS(=O)(=O)N1CCN(C(=O)Cc2ccccc2)CC1 | -5.14% (inactive) |  |
| COc1cc(=O)n2c(c1C(=O)NC(C)c1ccco1)CCN(C(=O)c1cn3ccc(C)cc3n1)CC2 (stereo not given) | -7.59% (inactive) |  |
| Cc1cccc(N(CC(=O)N2CCOCC2)S(C)(=O)=O)c1 | -1.19% (inactive) |  |
| CC(C(=O)N1CCOCC1)N1c2cccc3cccc(c23)S1(=O)=O (stereo not given) |  | inactive |
| Cc1cccc(S(=O)(=O)N(C)C[C@H]2OCc3cnnn3CCCC(=O)N([C@@H](C)CO)C[C@H]2C)c1 | -6.15% (inactive) |  |
| CCCCOP(=O)(c1ccc(N(C)C)cc1)C(O)c1cc(OC)ccc1OC (stereo not given) | 1.13% (inactive) |  |
| CCCN(Cc1cc2cccc(C)c2[nH]c1=O)S(C)(=O)=O | 9.52% (inactive) |  |
| CCOc1ccc(N(CC(=O)Nc2cccc(OC)c2)S(C)(=O)=O)cc1 | 9.81% (inactive) |  |
| c1coc(CNc2ncnc3ccccc23)c1 |  | 12.6 µM (active) and 5.17 µM (active) |
| Cc1ccnc(NC(=O)c2ccco2)n1 | 5.09% (inactive) |  |
| O=C(N/N=C/c1c[nH]c2ccccc12)c1cc2ccccc2o1 |  | 14.6 µM (active) |
| CC(C)Cc1nc(Cl)c(C#N)c2c1CCC2 | -18.1% (inactive) |  |
| Fc1cccc2ncnc(OCc3ccccc3)c12 | 0.0434% (inactive) |  |
| CC(C)S(=O)(=O)c1csc(NC(=O)Nc2ccc(Cl)cc2)c1Cl |  | 16.4 µM (active) |
| COc1ccccc1CNC(=O)CS(=O)(=O)c1cccc2nsnc12 | 3.54% (inactive) |  |
| Cc1cccc(C(=O)OC(C)CN2CCN(C)CC2)c1 (stereo not given) | -23.2% (inactive) |  |
| COc1cccc(COC(=O)C2CCN(S(=O)(=O)c3ccc(Cl)cc3)CC2)c1OC | -25.1% (inactive) |  |

| Compound | activity change, negative = growth inhibition | Potency |
| --- | --- | --- |
| Cc1ccc(NC(=O)Nc2cccc(C(F)(F)F)c2)nc1 | 3.8% (inactive) |  |
| CO[C@H]1[C@@H]2C=CO[C@@H](O[C@H]3O[C@@H](CO)[C@H](O)[C@@H](O)[C@@H]3O)[C@@H]2[C@@]2(CO)O[C@@H]12 | -8.69% (inactive) |  |
| CCOC(=O)CSc1nnc(CNC(=O)Cc2ccccc2)n1-c1ccccc1OC | -11.6% (inactive) |  |
| CCCCN(CC)CCCNC(=O)c1nn(C)c2c1CS(=O)(=O)c1ccccc1-2 | 10.4% (inactive) |  |
| COc1ccc2nc(Nc3nc4cc5c(cc4s3)OCCO5)sc2c1 | -11.8% (inactive) |  |
| COc1ccc2[nH]c(=O)c(CN(Cc3nnnn3CCc3ccccc3)CC3CCCO3)cc2c1 (stereo not given) |  | 9.2 µM (active) |
| CC1(C(=O)Nc2ccc3c(c2)OCCO3)CN(S(C)(=O)=O)CC(=O)N1Cc1cccc(F)c1 (stereo not given) | -7.77% (inactive) |  |
| CC1C(O)CC2C(C(=O)O)=CO[C@@H](O[C@H]3OC(CO)C(O)C(O)C3O)C21 (stereo not given in full) | -11.8% (inactive) |  |
| Cc1ccc(C(C[N+](=O)[O-])c2c(C)cc3ccccn23)cc1 (stereo not given) |  | 16.4 µM (active) |
| O=C1COc2ccc(S(=O)(=O)Nc3ccc(OC(F)(F)F)cc3)cc2N1 | -26% (inactive) |  |
| O=C(C1CCC1)N1CCN(c2ccccc2)CC1 | -3.02% (inactive) |  |
| CCOC(=O)N1CCN(S(=O)(=O)c2ccc(Br)cc2)CC1 | 2.06% (inactive) |  |
| CCOC(=O)N1CCN(C(=O)c2ccccc2N(Cc2ccccc2)S(=O)(=O)c2ccc(OC)cc2)CC1 |  | 3.26 µM (active) |
| COc1ccc(NC(=O)CCNC(=O)Cn2cnc3sc4c(c3c2=O)CCCC4)cc1OC | -4.24% (inactive) |  |
| CC(=O)Nc1cc(-c2ccccc2F)cn2c(-c3cccc(C(F)(F)F)c3)cnc12 |  | 0.326 µM (active) |
| COc1nc(OC)nc(N(C)CCO)n1 | -10.8% (inactive) |  |
| O=C(NCCCN1CCOCC1)c1cnn2c(-c3ccccc3)cc(-c3ccccc3)nc12 |  | 20.6 µM (active) |
| CC1(C)NC(=O)N(CCOc2cccc(Oc3ccccc3)c2)C1=O | -8.49% (inactive) |  |
| CC(=O)Nc1ccn(Cc2c(F)cccc2Cl)n1 | -21.4% (inactive) |  |
| O=C(NNc1cc(Cl)ccc1Cl)c1cccnc1Cl | -2.92% (inactive) |  |
| O=C(CNCCO)NC12CC3CC(CC(C3)C1)C2 | 0.175% (inactive) |  |
| O=C(CCNC(=O)c1ccc([N+](=O)[O-])cc1)NC1CCCCC1 | -20.3% (inactive) |  |
| O=C1CCC(C(=O)N2CCCCO2)CN1Cc1cccc(C(F)(F)F)c1 (stereo not given) | -0.0376% (inactive) |  |
| COc1cc(C(=O)NC2CCN(C)CC2)ccc1Nc1ncc2c(n1)N(C1CCC(O)CC1)CCC(=O)N2C (stereo not given) |  | 16.4 µM (active) |
